In general, inhibition refers to the relative decrease from the control value, in per cent.

Hit rate of the full screen: of about 290,000 compounds, about 890 (0.31%) were called active. No stated cut-off is given here; in the data, active means inhibition mostly above about 52% (no sharp cut-off); inactive means mostly below about 76%. Shown is part of a subset that was picked to be rich in actives.

The assay can be described thus: inhibitors of HIV fusion peptide binding, primary screen, biochemical, uHTS, fluorescence dequenching (AID 1986). The note with it: cell-free peptide binding, 30 min, stronger effect = higher value.
Setting [1] is: measured here: repeat confirmation average inhibition, at 18.6 µM.

Take `C=Cc1ccc(C(=O)NC2CCCN(Cc3ccccc3F)C2)cc1` (stereo not given): the inhibition (at 20 µM) is 1.1% (inactive).

Regarding `COc1ccc(NC(=O)c2ccsc2NC(C)=O)cc1`, where the note is “at 20 µM”, the inhibition was -0.1% (inactive).

Take `COCCN(CCOC)Cc1c(O)ccc2c1O/C(=C\c1ccco1)C2=O`: the inhibition reads like this: (at 20 µM) 50.4% (active); under setting [1], 78.9%.

As for `COc1cc(/C=C2\C(=N)N3N=C(S(C)(=O)=O)SC3=NC2=O)ccc1OS(=O)(=O)c1ccc(C)cc1`, for the setting “at 20 µM”, the inhibition is 76.5% (active). In the case of `COc1cccc(/C=C2\SC(=S)N(C(Cc3ccccc3)C(=O)O)C2=O)c1` (stereo not given), the inhibition (at 20 µM) is 30.7% (inactive). Same read-out and setting: to `Cc1cccc(C)c1NC(=O)C(Cl)=C(Cl)Cl` belongs 0.7% (inactive).

Turning to `Cc1cc(NC(=S)N(Cc2ccc(Cl)cc2)Cc2ccc(C(=O)O)cc2)ccc1Cl`, the inhibition is 53.2% (inactive) (at 20 µM) and 34.6% under setting [1].

In the case of `CCCCC/S(CC1CC1(Cl)Cl)=N\S(=O)(=O)c1ccc(C)cc1` (stereo not given), the inhibition (at 20 µM) is 0.9% (inactive). Consider `CCOc1cc(CN2CCCC(N3CCc4ccccc4C3)C2)ccc1O` (stereo not given), for which the inhibition (at 20 µM) was -0.5% (inactive). Still for that read-out and setting: to `CCOc1ccc(-c2nn(-c3ccccc3)cc2/C=C2\SC(=S)N(Cc3ccco3)C2=O)cc1` belongs 17.3% (inactive); to `CCOC(=O)C1=C(C)NC(=O)NC1c1ccc(OCC(=O)OC)c(OC)c1` (stereo not given), -0.4% (inactive). Same read-out and setting: the figure for `CCCN(C(=O)COc1ccc(Cl)cc1Cl)c1c(N)n(Cc2ccccc2)c(=O)[nH]c1=O` is 5.9% (inactive); for `O=C(CCCn1c(=S)[nH]c2ccccc2c1=O)NCCSCc1ccccc1` it is 1.5% (inactive). Same read-out and setting: to `O=C1C=C(N2CCCCCC2)C2(CCCCC2)O1` belongs 0.8% (inactive); to `CCC(C)(C)NC(=O)CN(C(=O)C(=O)Nc1ccc2c(c1)OCCO2)N1CCOCC1`, 1.2% (inactive). Regarding `CC(/C=C1\SC(=S)N(NS(=O)(=O)c2ccccc2)C1=O)=C\c1ccccc1`, under “at 20 µM”, the inhibition was 40.6% (inactive). In the case of `O=C(N/N=C/c1cc(Br)cc(Br)c1O)c1cccc(S(=O)(=O)N2CCOCC2)c1`, the inhibition was 80.2% (active) (at 20 µM) and 53.2% under setting [1]. Turning to `Cn1cc(/C=N/NC(=O)c2cc3cc(Br)ccc3o2)c2ccccc21`, the inhibition (at 20 µM) is 4.4% (inactive). In the case of `Cc1ccc(CSc2nc3ccccc3c(=O)n2CCCC(=O)NCc2ccco2)cc1`, under “at 20 µM”, the inhibition is -1.1% (inactive). Same read-out and setting: the figure for `COc1cccc2c1C(=O)C=C(C)C2=O` is 2.7% (inactive); for `CC1=CC(=C(C#N)C#N)c2ccccc2N1C` it is 146% (inactive); for `CC(=O)Nc1c(-c2cc(=O)oc3cc(C)ccc23)oc2ccccc12` it is -0.7% (inactive). On the same count and under the same terms, the figure for `Nc1nnc(CC(=O)N/N=C/c2ccc([N+](=O)[O-])cc2)s1` is -2.4% (inactive). Still for that read-out and setting: the figure for `CN1CC=C2C(C#N)=C(N)C(C#N)(C#N)C(Cc3ccccc3)C2C1` (stereo not given) is 52.9% (active). Take `Cc1ccc(C(=O)NN2C(=O)/C(=C/c3cccn3C)SC2=S)cc1`: the inhibition (at 20 µM) was 24.4% (inactive). On the same count and under the same terms, to `COc1cc(-n2nnnc2SC)c(OC)cc1Cl` belongs 2.2% (inactive).

As for `Cc1cc(N2CCCC2)ccc1/C=C1\NC(=S)N(C)C1=O`, under “at 20 µM”, the inhibition was 94.7% (active). Turning to `COC(=O)c1ccccc1NC(=O)COC(=O)[C@H](C)NC(N)=O`, the inhibition (at 20 µM) is -2.5% (inactive). The same measure, in the same setting: the figure for `O=C1/C(=C/C=C/c2ccccc2)Oc2c1ccc(O)c2CN1CCN(CCO)CC1` is 128% (inactive). For the compound `Cc1cc(C)c2nc(-c3ccccn3)cc(C(=O)Nc3ccc(S(=O)(=O)Nc4cc(C)on4)cc3)c2c1`, the inhibition is, setting by setting: (at 20 µM) 59% (inactive); under setting [1], 21.6%.

Take `COc1cc(CNCCc2ccc(S(N)(=O)=O)cc2)ccc1OCC(=O)NC(C)(C)C`: where the note is “at 20 µM”, the inhibition is -0.7% (inactive). Still for that read-out and setting: the figure for `CCOc1ccc2nc(NC(=O)C34CC5CC(CC(NC(C)=O)(C5)C3)C4)sc2c1` is -1.2% (inactive); for `O=C(NN=C1CCN(Cc2ccccc2)CC1)c1cc(Br)ccc1O` it is 7.6% (inactive). Still for that read-out and setting: the figure for `CCOC(=O)c1cc(-c2ccc(/C=C3/C(=O)NC(=O)C(C#N)=C3C)o2)ccc1Cl` is 65.1% (active); for `CCOC(=O)C1Nc2ccc(C(=O)O)cc2C2C=CCC12` (stereo not given) it is 38% (inactive). Same read-out and setting: to `Cc1cccn2cc(CCNC(=O)c3ccco3)nc12` belongs -0.6% (inactive).

Consider `Cc1ccccc1-n1ncc2c1CC(C)(C)CC2NC(=O)CCCN1CCCC1=O` (stereo not given), for which the inhibition (at 20 µM) is 0.2% (inactive). Same read-out and setting: to `CCC(C)NC(=O)CN1C(=O)NC2NC(=O)NC21` (stereo not given) belongs 0.8% (inactive); to `CSC1=NSC2=NC(=O)/C(=C/c3coc4ccc(O)cc4c3=O)C(=N)N12`, 57.5% (active).

Take `O=C(c1ccc(Cl)cc1)c1c[nH]c(C(=O)NNc2ccccc2)c1`: the inhibition (at 20 µM) is -4.1% (inactive). On the same count and under the same terms, the figure for `CCN(CC)CCCC(C)Nc1c2ccc(Cl)cc2nc2ccc(OC)cc12` (stereo not given) is 62.2% (active); for `O=S(=O)(Cc1ccccc1)NCC1CCCO1` (stereo not given) it is -2.7% (inactive).

For the compound `CC(=O)Nc1cccc(NC(=O)c2ccc([N+](=O)[O-])cc2Cl)c1`, the inhibition (at 20 µM) was 3.5% (inactive).

Turning to `Cc1ccc(C)c(S(=O)(=O)Nc2ccc(C(=O)NCCCN3CCCC3=O)cc2)c1`, where the note is “at 20 µM”, the inhibition was 0.7% (inactive).

`CCOC(=O)CNC(=O)Cn1cnc2c(nnn2-c2ccccc2)c1=O`: the inhibition (at 20 µM) was -0.8% (inactive). With `N/C(=N\OC(=O)COc1ccc(Cl)cc1Cl)c1cccnc1`, where the note is “at 20 µM”, the inhibition was 1.4% (inactive).

As for `Clc1cccc(CNCCCSc2ncccn2)c1`, under “at 20 µM”, the inhibition was -1.9% (inactive).

Take `CC(C)(C)C(=O)NC(=S)Nc1ccccc1C(N)=O`: where the note is “at 20 µM”, the inhibition was -0.3% (inactive). The same measure, in the same setting: to `Cc1ccc2nc(N/C(=N/S(=O)(=O)c3ccc(F)cc3)c3ccccc3)sc2c1` belongs 8.2% (inactive); to `COc1cc(/C=C2\SC(=Nc3ccc(O)cc3)NC2=O)cc(OC)c1O`, -2.7% (inactive); to `CN1CC=C2C(C#N)=C(N)C(C#N)(C#N)[C@H](c3ccoc3)[C@H]2C1`, 0.3% (inactive). `O=C(NCCCCc1ccccc1)C1CCCC1`: the inhibition (at 20 µM) was -0.4% (inactive). Still for that read-out and setting: the figure for `CCN(CC)c1ccc(NC(=O)COC(=O)/C=C/c2nc3ccccc3s2)cc1` is -1.3% (inactive); for `Cc1cc(C)c(C)c(S(=O)(=O)N2CCNCC2)c1C` it is 0.3% (inactive). On the same count and under the same terms, to `COc1ccc(/C=C2\OC(=S)N(C)C2=O)cc1` belongs -1.3% (inactive); to `Nc1nc(-c2ccco2)c(-c2ccco2)s1`, 1.2% (inactive). Regarding `C(=C\c1ccco1)/C1=NN(c2ccccc2)C(c2ccco2)C1` (stereo not given), the inhibition (at 20 µM) was 81.8% (active). With `CCOc1cc(/C=N\Nc2ccc([N+](=O)[O-])cc2)ccc1OCC(=O)Nc1ccc(C)c(C)c1`, the inhibition (at 20 µM) is 88.4% (active) and the inhibition under setting [1] was determined as 94.3%.

Regarding `Cc1cc2nc(-c3ccc(SCc4ccc(C#N)cc4)nc3)[nH]c2cc1C`, the inhibition (at 20 µM) was 8.6% (inactive). Still for that read-out and setting: to `Cc1cc[n+](-c2[nH]c(=O)sc2/C=N/N=C(\[O-])c2ccccc2)cc1` belongs 10.5% (inactive). Consider `O=C1NN(c2ccccc2)C(=O)/C1=C\c1ccc(-c2cc([N+](=O)[O-])ccc2O)o1`, for which the inhibition was 53.6% (inactive) (at 20 µM) and 15% under setting [1].

`Cc1cc[n+](-c2[nH]c(=O)sc2/C=N/N=C(\[O-])c2ccccc2)cc1C`: the inhibition is, setting by setting: (at 20 µM) 116% (active); under setting [1], 93.6%. For `CSC1=NSC2=NC(=O)/C(=C/c3coc4ccccc4c3=O)C(=N)N12`, the inhibition (at 20 µM) was 91.2% (active).
